Shown are actives, neighbours in structure and some others; about 1.5% of the full set was active somewhere.
MRP-1 activ: activators of MRP-1 | H69AR cells + doxorubicin, viability rescue, CellTiter-Glo | viability increase, % at 10 µM | actives 0.61% (n = 140,000) | AID 799;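 active = viability gain under doxorubicin at or above a set limit, the compound median plus 3 SD, cut at about 4.7% in these data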;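 note: MRP-1 overexpressing cells given doxorubicin 25 µM after compound pretreatment; 18-22 h compound pretreatment then 72 h with doxorubicin before readout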
DAT uptake mod: modulates human dopamine transporter uptake under cocaine; Q01959; LLC-PK1 hDAT cells, [14C]-dopamine uptake with cocaine IC80; actives deviate in either direction; B-score at 10 µM; actives 1.3% (n = 110,000);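 active = Z score or B-score, a plate-position-corrected score, falls beyond the plate's 99.7% confidence bounds, in either direction; inactive = both scores lie inside the 99.7% bounds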
Target sequence (Q01959 whole entry, looked up): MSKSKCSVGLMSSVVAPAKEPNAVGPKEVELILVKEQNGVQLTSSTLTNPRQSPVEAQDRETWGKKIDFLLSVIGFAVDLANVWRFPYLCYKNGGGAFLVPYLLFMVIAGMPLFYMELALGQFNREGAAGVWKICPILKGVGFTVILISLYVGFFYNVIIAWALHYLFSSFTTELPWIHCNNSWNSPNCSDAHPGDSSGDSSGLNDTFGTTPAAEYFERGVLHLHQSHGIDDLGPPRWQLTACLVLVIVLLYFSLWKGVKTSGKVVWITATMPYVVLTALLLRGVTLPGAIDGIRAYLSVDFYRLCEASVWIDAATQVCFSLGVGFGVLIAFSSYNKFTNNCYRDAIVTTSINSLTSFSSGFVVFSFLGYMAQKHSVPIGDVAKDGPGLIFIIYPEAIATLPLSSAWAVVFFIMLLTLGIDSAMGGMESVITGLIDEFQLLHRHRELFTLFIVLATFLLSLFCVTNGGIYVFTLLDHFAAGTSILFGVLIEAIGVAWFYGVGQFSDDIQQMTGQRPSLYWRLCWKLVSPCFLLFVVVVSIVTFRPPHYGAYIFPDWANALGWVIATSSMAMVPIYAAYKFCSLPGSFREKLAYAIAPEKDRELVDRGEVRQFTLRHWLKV
MRP reversal: MRP-mediated drug resistance reversal; H69AR cells + 2 uM doxorubicin, CellTiter-Glo, 72 h; differential viability (reversal), % at 10 µM; actives 0.04% (n = 85,000);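 active = viability drop by adding the cancer drug above about 55%, with treated viability meeting a 40% cutoff, limit read from the data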;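 note: larger differential means the compound sensitizes cells more to doxorubicin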
A number is an active result.

`O=C(Nc1ccc(F)cc1F)c1cc2nc3c(c(C(F)(F)F)n2n1)CCCC3` gave MRP-1 activ inactive.
`O=C1CC(N2C(=O)/C(=C/C=C/c3ccccc3)SC2=S)C(=O)N1c1ccccc1` (centres undefined) gave MRP-1 activ inactive.
`CC(=O)NS(=O)(=O)c1ccc(NC(=O)c2ccc(Br)o2)cc1` gave MRP-1 activ inactive, DAT uptake mod -8.42 and MRP reversal inactive.
For CC(C)OC(=O)CCc1nc2ccccc2[nH]c1=O the results were MRP-1 activ inactive, DAT uptake mod 2.1 and MRP reversal inactive.
COc1ccc(C(C)=O)cc1CSc1nnc(Nc2c(C)cccc2C)s1 was read as MRP-1 activ inactive.
Screening CNC(=O)[C@@H]1C[C@H]1[C@@H](NC(=O)OCc1ccccc1)c1ccccc1 returned MRP-1 activ inactive and DAT uptake mod inactive.
Screening Fc1ccc(NC(=S)N2CCCCC2)cc1 returned MRP-1 activ inactive.
COc1ccc(CNc2nc(NCc3ccc(OC)cc3)n(C(=O)c3ccccc3[N+](=O)[O-])n2)cc1 was read as MRP-1 activ 5.4 and DAT uptake mod inactive.
For Cc1cc(N2CCC(C(=O)NC3CC3)CC2)nc(-c2ccccc2)n1 the results were MRP-1 activ inactive, DAT uptake mod inactive and MRP reversal inactive.
`Cc1cccc(NC(=O)c2cc(NC(=O)C3CCCCC3C(=O)O)ccc2N2CCCCC2)c1` (centres undefined) gave MRP-1 activ inactive, DAT uptake mod 4 and MRP reversal inactive.
C/C(CC(=O)Nc1c(C)cc(C)cc1C)=N\NC(=O)OC(C)(C)C was read as MRP-1 activ inactive.
For CC(=O)NS(=O)(=O)c1ccc(N=c2ssc3c2-c2ccc(C)cc2NC3(C)C)cc1 the results were MRP-1 activ inactive.
`CCOC(=O)c1cccnc1NC(=O)c1ccccc1` gave MRP-1 activ inactive.
For O=C(CCN1CCc2ccccc2C1)c1ccc2c(c1)OCCO2 the results were MRP-1 activ inactive, DAT uptake mod inactive and MRP reversal inactive.
`CCOC(=O)CSc1nnc(SCCN2C(=O)c3ccccc3C2=O)s1` gave MRP-1 activ inactive and MRP reversal inactive.
`Cc1cc(C(=O)COC(=O)c2ccc3c(c2)OCO3)c(C)n1Cc1cccs1` gave MRP-1 activ 5.6, DAT uptake mod inactive and MRP reversal inactive.
CC(C)CNC(=O)CC(=O)N/N=C/c1ccc(F)cc1 was read as MRP-1 activ inactive.
COCCn1c(=NC(=O)c2ccc3c(c2)OCO3)c(C#N)cc2c(=O)n3cccc(C)c3nc21 was read as MRP-1 activ inactive, DAT uptake mod -2.2 and MRP reversal inactive.
`O=C(C1=C[C@@H](c2ccccc2)C[C@@H](OCc2ccc(CO)cc2)O1)N1CCN(Cc2ccc3c(c2)OCO3)CC1` gave DAT uptake mod inactive.
CC1CN(Cc2cc(=O)[nH]c(C3CC3)n2)CC(C)O1 (centres undefined) was read as MRP-1 activ inactive and DAT uptake mod -6.8.
For O=C(N/N=C/c1ccco1)c1ccccc1OCc1ccc(Br)cc1 the results were MRP-1 activ inactive.
Screening Cc1ccc(-c2ccc(OCC(=O)N3CCOCC3)cc2)cc1 returned MRP-1 activ inactive, DAT uptake mod inactive and MRP reversal inactive.
For Cc1ccc(C(=O)NCCc2csc(C)n2)cc1 the results were MRP-1 activ inactive, DAT uptake mod 2.6 and MRP reversal inactive.
Screening CN=C1S/C(=C\c2cc(C)n(-c3ccccc3F)c2C)C(=O)N1C returned MRP-1 activ 5.9 and DAT uptake mod inactive.
`Cc1ccc(OCC(=O)Nc2ccc(C)c(S(=O)(=O)N3CCCCC3)c2)c([N+](=O)[O-])n1` gave MRP-1 activ inactive.
Screening N#C/C(=N\Nc1ccc(S(=O)(=O)N2CCCCC2)cc1)C(N)=S returned MRP-1 activ inactive.
CCCCCCNC(=O)n1cc(F)c(=O)[nH]c1=O was read as DAT uptake mod inactive.
`O=C(OCC(=O)N1CCN(C(=O)c2ccco2)CC1)c1cn(-c2ccccc2)nc1-c1ccccc1` gave MRP-1 activ inactive, DAT uptake mod 4.38 and MRP reversal inactive.
Screening COc1ccc(CCN2C(=O)C(O)=C(C(C)=O)C2c2ccccc2OC)cc1OC (centres undefined) returned MRP-1 activ inactive, DAT uptake mod inactive and MRP reversal inactive.
CC(=O)Nc1ccc(N2CCCCC2)c(C(=O)Nc2cccc(C)c2)c1 was read as MRP-1 activ inactive, DAT uptake mod inactive and MRP reversal inactive.
Screening CCCCNc1oc(-c2ccc(OC)cc2)nc1S(=O)(=O)c1ccccc1 returned MRP-1 activ 6.2, DAT uptake mod inactive and MRP reversal inactive.
CCc1ccc(C(=O)CSc2nc3cc(S(=O)(=O)N4CCOCC4)ccc3n2CC)cc1 was read as MRP-1 activ inactive.
Screening CCc1nnc(NC(=O)C2COc3ccccc3O2)s1 (centres undefined) returned MRP-1 activ 5.1, DAT uptake mod inactive and MRP reversal inactive.
`O=C(/C=C/c1ccccc1Cl)Nc1ccc(-c2nnc3n2CCCCC3)cc1` gave MRP-1 activ inactive.
Cc1ccc(OCC(=O)N/N=C/C=C/c2ccco2)cc1C was read as MRP-1 activ inactive.
`Nc1nnc(CSCc2ccc(Cl)cc2Cl)s1` gave MRP-1 activ inactive.
Screening COc1ccc(N/C(=C2\CCCC2=O)C2CCCCC2)cc1 returned DAT uptake mod inactive.
`O=C1CSC(=S)N1/N=C/C=C/c1ccccc1` gave MRP-1 activ inactive.
For CCN(CC)S(=O)(=O)c1cccc(C(=O)c2c(C)cc3ccccn23)c1 the results were MRP-1 activ 4.8.
COc1ccc(NC(=O)CN2C(=O)C(C)Oc3ccccc32)cc1 (centres undefined) was read as MRP-1 activ inactive and DAT uptake mod inactive.
`OC(COc1ccccc1)CSc1ncn[nH]1` (centres undefined) gave MRP-1 activ inactive, DAT uptake mod inactive and MRP reversal inactive.
For COc1ccc(OC)c(NC(=O)COC(=O)/C=C/c2ccc(Cl)cc2)c1 the results were MRP-1 activ inactive.
Screening CCCCOC(=O)CSc1nc(N)c(C#N)c(-c2ccc(OCC)cc2)c1C#N returned MRP-1 activ inactive, DAT uptake mod inactive and MRP reversal inactive.
`O=C(NCc1ccccn1)C1(C(F)(F)F)C/C(=C\CCO)CCCO1` (centres undefined) gave DAT uptake mod inactive.
O=C(NC(NC(=S)Nc1cc(Cl)ccc1Cl)C(Cl)(Cl)Cl)c1ccco1 (centres undefined) was read as MRP-1 activ inactive and DAT uptake mod inactive.
CCCCc1nnc(NC(=O)CSc2nc(=O)cc(N)n2-c2cccc(C)c2)s1 was read as MRP-1 activ 6.0, DAT uptake mod inactive and MRP reversal inactive.
For COC(=O)C1C(=O)C2=C(CC1C)NC(C)=C(C(=O)OCCOc1ccccc1)C2c1ccc(C)o1 (centres undefined) the results were MRP-1 activ inactive, DAT uptake mod inactive and MRP reversal inactive.
For Cc1cc2ccccc2n1CCNC(=O)c1ccc(S(=O)(=O)N2CCCCC2)cc1 the results were MRP-1 activ inactive, DAT uptake mod 2.5 and MRP reversal inactive.
Screening CCN(c1ccc(OCC(=O)OCC(=O)Nc2ccc(F)c(F)c2F)cc1)S(=O)(=O)c1ccccc1 returned MRP-1 activ inactive.
For CCOc1ccc2ncc(S(=O)(=O)c3ccc(C)cc3)c(N3CCC4(CC3)OCCO4)c2c1 the results were MRP-1 activ inactive.
COc1ccc(C(OC(=O)c2ccco2)C(=O)NCC2CCCO2)cc1 (centres undefined) was read as MRP-1 activ inactive and DAT uptake mod -7.3.
